RPL19A TOR yeast: alters RPL19A-GFP fluorescence in TOR pathway yeast screen; percent response vs DMSO, % at 10 µM; 0.3% of 330,000 active; AID 2025; S. cerevisiae RPL19A-GFP strain, flow cytometry, 3 h; active compounds read low;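 active = percent response vs DMSO below 50%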;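 note: median channel GFP fluorescence of the barcoded RPL19A-GFP strain; ratio of sample median GFP to plate DMSO average so 100% = DMSO; lower means less RPL19A-GFP as with rapamycin TOR inhibition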
AGP1 TOR yeast: yeast TOR pathway AGP1-GFP modulation; S. cerevisiae AGP1-GFP multiplex flow cytometry, 3 h; GFP as percent of DMSO wells; GFP response vs DMSO, % at 10 µM; AID 2066; 0.02% of 320,000 active;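 active = GFP response relative to DMSO above a set limit, near screen average plus 3 SD, cut at about 150% in these data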;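 note: median GFP channel fluorescence of the gated AGP1 strain per well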
LAP4-GFP MLPCN: yeast TOR pathway LAP4-GFP modulation; GFP response vs DMSO, % at 10 µM; 0.34% of 320,000 active; S. cerevisiae LAP4-GFP multiplex, flow cytometry GFP, 3 h; median GFP as percent of DMSO wells; AID 2023;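 active = GFP response vs DMSO above a set limit, about the screen mean plus 3 SD, cut at about 150% in these data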
CIT2-GFP yeast: alters CIT2-GFP fluorescence in TOR pathway yeast screen; S. cerevisiae CIT2-GFP strain, flow cytometry, 3 h; 100 means same as DMSO wells; GFP response vs DMSO, % at 10 µM; 0.065% of 320,000 active; AID 2029;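 active = GFP response relative to DMSO above a set limit, near the screen mean plus 3 SD, cut at about 150% in these data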;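 note: ratio of well median GFP fluorescence to mean of DMSO wells on the plate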
MEP2 TOR yeast: yeast TOR pathway MEP2-GFP modulation; 0.51% of 330,000 active; S. cerevisiae MEP2-GFP strain, flow cytometry GFP, 3 h; 100% = DMSO control level; GFP response vs DMSO, % at 10 µM;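 active = GFP response versus DMSO above a set limit, roughly screen mean plus 3 SD, cut at about 180% in these data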;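 note: median GFP fluorescence of the barcode-gated MEP2-GFP cells per well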
LAP4 cherry2: reconfirmed LAP4-GFP TOR pathway modulator in yeast | S. cerevisiae LAP4-GFP strain, flow cytometry GFP, 3 h | GFP response vs DMSO, % at 10 µM | AID 2621 | shares compounds with LAP4-GFP MLPCN | 20% of 590 active;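 active = GFP signal as percent of the solvent control above about 150%, meaning raised reporter expression, limit read from the data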;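 note: ratio of well median GFP fluorescence to plate DMSO mean so 100% = DMSO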
MEP2 cherry2: second confirmation of modulators of TOR reporter MEP2-GFP in yeast. shares compounds with LAP4-GFP MLPCN. S. cerevisiae MEP2-GFP strain, flow cytometry GFP, 3 h. GFP response vs DMSO, % at 10 µM. 10% of 590 active. AID 2622;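 active = GFP signal above 150% of the solvent control wells, that is a rise of more than half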;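 note: median channel GFP fluorescence of all gated yeast cells per well; ratio of median GFP to plate DMSO average so 100% = DMSO level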
RPL19A GFP CP2: yeast RPL19A-GFP TOR reporter modulation, second cherry pick; shares compounds with LAP4-GFP MLPCN; S. cerevisiae RPL19A-GFP strain, flow cytometry GFP, 3 h; active compounds read low; 100% means same as DMSO wells; GFP response vs DMSO, % at 10 µM; 3% of 590 active; AID 2623;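 active = under 65% GFP response relative to DMSO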;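 note: median GFP channel fluorescence per well over the all cells gate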
CIT2-GFP pick2: reconfirmed modulator of CIT2-GFP TOR reporter in yeast; shares compounds with LAP4-GFP MLPCN; S. cerevisiae CIT2-GFP strain, flow cytometry GFP, 3 h; DMSO control wells read 100%; GFP response vs DMSO, % at 10 µM; 8% of 590 active;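 active = GFP response vs DMSO above about 150%, limit read from the data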;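 note: median green fluorescence per well over all gated yeast cells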
AGP1-GFP pick2: second confirmation of modulators of TOR reporter AGP1-GFP in yeast | shares compounds with LAP4-GFP MLPCN | S. cerevisiae AGP1-GFP strain, flow cytometry GFP, 3 h | percent response vs DMSO, % at 10 µM | 590 tested, under 10 active | AID 2643;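 active = over 150 percent of DMSO response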;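 note: median GFP channel fluorescence over all cells without mother daughter split; sample median GFP divided by mean DMSO control so 100% equals DMSO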
Yeast autofluor: compound is autofluorescent in yeast s288c cells | shares compounds with LAP4-GFP MLPCN | S. cerevisiae s288c, 520 nm autofluorescence, flow cytometry, 3 h; active compounds read high; zero means same as solvent-only cells | fluorescence change (kMESF span) at 33 µM | 610 tested, under 10 active | AID 2757;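 active = fluorescence span over the dose series, or activity score, above about 33, limit read from the data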
An asterisk follows results filed as active; ? = inconclusive; . = no result given. Sampled rows, rich in hits. Any-hit rate of the full collection: about 0.93%.

SMILES	RPL19A TOR yeast	AGP1 TOR yeast	LAP4-GFP MLPCN	CIT2-GFP yeast	MEP2 TOR yeast	LAP4 cherry2	MEP2 cherry2	RPL19A GFP CP2	CIT2-GFP pick2	AGP1-GFP pick2	Yeast autofluor
CS(=O)(=O)c1ccc(Cl)c(NC(=O)C2CCN(S(=O)(=O)c3cccs3)CC2)c1	89	89	94	86	88	.	.	.	.	.	.
Cc1c(Br)c(=O)oc2c(Br)c(O)ccc12	106	75	94	101	94	.	.	.	.	.	.
N#C/C(=C/c1ccc(N2CCCCC2)o1)c1cccc(F)c1	102	90	152*	94	92	108	105	102	99	96	.
O=C(NC1CCCCCC1)C1CCCN(c2ncccn2)C1 (configuration not stated)	101	96	91	96	104	.	.	.	.	.	.
O=C(/C=C/c1ccccc1[N+](=O)[O-])c1ccccc1Br	97	92	156*	83	104	.	.	.	.	.	8.8
CCC(=O)NC(c1ccccc1OC)c1ccc2cccnc2c1O (configuration not stated)	100	116	95	98	102	.	.	.	.	.	.
O=C1Nc2ccccc2/C1=C/C(=O)c1cccs1	54	?	129	?	162	.	.	.	.	.	.
Brc1ccc(Oc2nsnc2N2CCOCC2)cc1	100	27	95	82	180*	96	103	102	104	97	.
COc1ccc(NC(=O)C2CCN(S(=O)(=O)c3cccc4nonc34)CC2)cc1	101	103	104	104	115	.	.	.	.	.	.
CSc1ccc(S(=O)(=O)N(C)Cc2ccccc2)cc1	94	89	105	78	99	.	.	.	.	.	.
COc1ccc(C2=CC3=C(Br)C(=O)C(C)(O)C(=O)C3=CO2)cc1 (configuration not stated)	42*	14	98	57	117	125	150*	34*	160*	24	3.2
Cc1ccc(S(=O)(=O)N2CC(C(=O)O)=CC[C@H]2c2ccc(Cl)cc2)cc1	97	83	159*	89	89	111	93	97	97	95	-0.31
CCOc1ccc(S(=O)(=O)N(CC)CC(=O)NCc2ccncc2)cc1	76	28	97	85	119	.	.	.	.	.	.
Cc1cc(-c2n[nH]c(=S)n2/N=C/C(Cl)=C/c2ccccc2)n[nH]1	107	102	90	107	101	.	.	.	.	.	.
O=C(/C=C/c1cc(Br)ccc1O)c1ccco1	77	88	196*	70	87	.	.	.	.	.	-0.1
Clc1cnc(N/N=C/c2ccco2)c(Cl)c1	105	105	102	102	98	.	.	.	.	.	.
CCCCc1ccc(/C=C2/C(=O)ON=C2c2ccccc2)s1	100	99	104	97	108	104	108	98	102	104	0
COc1c(OC(C)=O)c(=O)n2c3ccccc3c3ccnc1c32	48*	24	95	93	245*	91	92	105	109	87	.

Screens from PubChem.
